# Bioassay records (PubChem)
# HTT aggregate: qHTS Multiplex Assay to Identify Dual Action Probes in a Cell Model of Huntington: Aggregate Formation (GFP). 1.1% of 220,000 active. AID 1688, 2009. PC12 HttQ103-GFP aggregates, Acumen cytometry, 40 h. Potency, µM (top dose mostly 46.1 µM), actives largely listed as inhibitors; also: nearly all actives have a fitted effect of over 60% in size
#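 Aggregates are detected as GFP objects 1–25 µm with signal 6 STDEV over background in lysates of induced PC12 cells. These carry Huntingtin exon 1 with 103 glutamines fused to GFP under an ecdysone promoter; compounds titrated.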
# Tau fibril ThT: qHTS for Inhibitors of Tau Fibril Formation, Thioflavin T Binding | Microtubule-associated protein tau (Homo sapiens), P10636 | recombinant tau K18 P301L, heparin-induced fibrillization, ThT fluorescence | Potency, µM (top dose mostly 57.4 µM), hits mostly inhibitors | 2.1% of 270,000 active | AID 1460, 2008; also: nearly all actives have a fitted effect of over 55% in size
# Target sequence (P10636 561-689 P618L limits assumed): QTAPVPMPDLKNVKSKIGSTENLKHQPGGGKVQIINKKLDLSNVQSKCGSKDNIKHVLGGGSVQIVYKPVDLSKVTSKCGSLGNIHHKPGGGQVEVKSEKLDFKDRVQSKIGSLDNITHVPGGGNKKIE
#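 Heparin-induced (20 uM) aggregation of recombinant human K18 P301L tau, 15 uM unlabeled with 0.24 uM labeled, pH 7 acetate buffer, 6 hr at 37 C with compound. Fibrils quantified by 30 uM ThT fluorescence after 1 hr ambient incubation.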
# Tau fluor counter: Counterscreen qHTS for Inhibitors of Tau Fibril Formation, Fluorescence Polarization; tau K18 P301L Alexa594 fluorescence, heparin fibrillization; Potency, µM (highest dose often 57.7 µM); 0.93% of 280,000 active; AID 1463, 2008; also: nearly all actives have a fitted effect of over 55% in size
#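 Human tau K18 P301L (15 uM unlabeled, 0.24 uM Alexa 594-labeled) in 100 mM sodium acetate pH 7 with 20 uM heparin, 6 hr at 37 C. ThT 30 uM added, 1 hr ambient; Alexa 594 FP and total fluorescence read at 555/632 nm.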
# Tau FP inhib: qHTS for Inhibitors of Tau Fibril Formation, Fluorescence Polarization. Potency, µM (highest dose often 57.7 µM), hits mostly inhibitors. 0.39% of 280,000 active. K18 P301L tau heparin fibrillization, Alexa594 FP, 6 h. Microtubule-associated protein tau (Homo sapiens), P10636; also: nearly all actives have a fitted effect of over 55% in size
#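 Human K18 P301L fragment (15 uM unlabeled plus 0.24 uM Alexa 594-labeled) in 100 mM sodium acetate pH 7 with compound, aggregation induced by 20 uM heparin for 6 hr at 37 C. ThT (30 uM) added for 1 hr, then Alexa 594 FP read.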
# HTT cytoprotect: qHTS Multiplex Assay to Identify Dual Action Probes in a Cell Model of Huntington: Cytoprotection (ATP); PC12 HTT-Q103 induced, cytoprotection, ATP luminescence, 40 h; Potency, µM (highest dose often 56.4 µM), actives largely listed as activators; 0.14% of 230,000 active; also: nearly all actives have a fitted effect of over 45% in size
#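 Cells were plated at 1500 per well in phenol red-free DMEM with 5% equine and 5% calf serum. Tebufenozide (100 nM final) and compounds were added, then ATPlite reagent, and luminescence was read.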
# Numbers stand for hits; . = inactive; ? = inconclusive; / = not tested or not shown; ! = repeats disagree; [ ] = dose if it differs, or a comment. Only some compounds are listed: those with a hit (about 3.7% of all), similar ones and a draw of the others. Calls follow the shape of the dose curve; as a rule, active = well fitted curve in the direction sought with a large enough effect; inconclusive = small, poorly fitted or top-dose-only effect, or another doubt; inactive = no such curve, though single readings can be large; an effect the other way counts as inactive or inconclusive.
SMILES,HTT aggregate,Tau fibril ThT,Tau fluor counter,Tau FP inhib,HTT cytoprotect
CCOC(=O)N1CCN(c2ccc([N+](=O)[O-])cc2)CC1,.,4µM,.,.,.[10 µM]
O=C1N=C(c2ccccc2)S/C1=C\c1cccs1,.,7.9µM,?,?,.
CCOc1ccc(N(C)S(=O)(=O)c2ccc3c(c2)C(C)(C)C(=O)N3C)cc1,/,.,.,.,/
O=C(COc1ccccc1)Nc1cccc(-c2nc3cc4ccccc4cc3[nH]2)c1,?,?,16µM[quencher],?,.
O=C1C=C(NCc2ccccc2)c2ccccc2C1=O,.[9.22 µM],14µM,.,?,.[10 µM]
CCN(CC)c1ccc(NC(=O)CCc2nc3cccnc3n2Cc2cccs2)c(C)c1,/,.,.,.,/
COc1ccc(OC)c(CCNC(=O)Cn2sc3nc(C)cc(C)c3c2=O)c1,?,11µM,.,?,.
O=C1c2ccccc2C(=O)c2c(O)c(O)cc(O)c21,/,5µM,14µM[quencher],?,.[1.9 µM]
CN(Cc1cc(C(C)(C)C)cc(Br)c1O)Cc1cc(C(C)(C)C)cc(Br)c1O,/,/,/,/,.[10 µM]
O=[N+]([O-])c1ccc(/C=N/Nc2nc(N3CCCCCC3)nc(N3CCCCCC3)n2)o1,7.1µM,?,?,.,.[10 µM]
CC1CCN(c2cc(N3CCOCC3)c([N+](=O)[O-])cc2F)CC1,?,?,?,.,.
O=C(Nc1cccs1)Nc1cc(C(F)(F)F)ccc1Cl,/,.,6.3µM[quencher],.,/
Cc1ccc(N=c2c([N+](=O)[O-])nn(-c3ccc(Cl)cc3)n2O)cc1C,.,12.6µM,?,.,.
O=C1NC(=Nc2ccccc2)S/C1=C\C=C\c1ccco1,.,.,.,.,.[10 µM]
COc1ccc(C(=O)Nc2nc3c(s2)CCc2cc(OC)ccc2-3)cc1,/,10µM,11µM[quencher],?,/
N#C/C(=C\c1ccccc1)C(=O)Nc1sc2c(c1C(N)=O)CCC2,/,1.4µM,.,.,/
COc1ccc(-c2nc3cnc(N4CCN(C)CC4)nc3n(-c3ccc(OC)cc3)c2=O)cc1,/,/,/,/,.
COc1ccc(/C=N/NC(=O)Cc2csc(Nc3cccc(C(F)(F)F)c3)n2)cc1C,.,?,18µM[quencher],?,.
CC(C)(C)c1ccc(S(=O)(=O)/C=C\C#N)cc1,/,?,.,?,.
Oc1[nH]c2ccccc2c1N=Nc1ccccc1,.[9.22 µM],?,?,.,.[10 µM]
COc1ccc(Nc2ncnc3sc(-c4ccccc4)cc23)cc1OC,.,?,14µM[quencher],?,.[10 µM]
C(=N\Nc1ccccc1)/c1nc2ccccc2s1,.[9.22 µM],?,12.6µM[quencher],?,.[10 µM]
Cc1[nH]c2ccccc2c1C(=O)CN1CCN(C2CCCCC2)CC1,.,.,.,.,.[0.074 µM]
CCCCCCn1c(NCC)nc2c1c(=O)n(C)c(=O)n2C,4µM,.,.,.,.[0.074 µM]
COc1cc(-c2nc(S(=O)(=O)c3ccc(C)cc3)c(N3CCOCC3)o2)cc(OC)c1OC,.,?,.,.,.[10 µM]
SMILES,HTT aggregate,Tau fibril ThT,Tau fluor counter,Tau FP inhib,HTT cytoprotect
CCOC(=O)/C(C#N)=C1\SS/C(=C(/C#N)C(=O)OCC)S1,.[9.22 µM],2.8µM,.,6.3µM,.[10 µM]
COCCNC(=S)N(CCc1c(C)[nH]c2ccc(F)cc12)Cc1cccs1,.,.,14.1µM[quencher],.,.
Cc1coc2c1C(=O)C(=O)c1c-2ccc2c1CCCC2(C)C,.[9.22 µM],14µM,?,?,.
Cc1oc2ccc(O)c(CN3CCN(C)CC3)c2c1C(=O)Nc1ccc(C(C)C)cc1,/,.,.,.,/
Cc1ccc(-c2oc3ccccc3c(=O)c2O)cc1,11.2µM,.,.,.,.
O=C1OC(c2ccc(F)cc2)=C/C1=C\c1ccc([N+](=O)[O-])o1,.,16µM,?,?,.
Cc1ccc(C2C=C(c3ccc(F)cc3)Nc3nc(CCCO)nn32)cc1 (stereo unspecified),/,.,.,.,/
Cc1ccc(/C=C2/SC(=S)N(CCCC(=O)Nc3ccc(O)cc3)C2=O)cc1,.[9.22 µM],?,?,.,.[10 µM]
CN(C)c1ccc(N=C/C=C2\N(C)c3ccccc3C2(C)C)cc1,.,5µM,?,.,.
